# Assay results published in the supplement of paper PMC4466140.
# B1: unnamed (peptide)
# chain: TPEIPPPLPPKIMVH
# B2: unnamed (peptide)
# chain: GDHPKGPPPPPPPPD
# Target: AgAbp1
# Experiment: SPOT peptide array binding signal intensity (averaged, normalized) (arbitrary units (background-subtracted, floor 0; scale differs between SH3 domains)); higher = stronger binding of the SH3 domain to the peptide
# Outline: (§1)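 Detection of bound protein relied on anti-GST antibody, an HRP anti-mouse secondary and luminol, with imaging and quantification in Genespotter. The bound protein was GST-fused SH3 domains from four yeast species, incubated at 10 μg/ml overnight at 4°C in TBS-based blocking buffer on cellulose membranes carrying synthetic 15-mer peptides with cysteines replaced by serines. Binding signal is normalized, background-subtracted spot intensity averaged over replicates, in arbitrary units that differ between domains.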
row,Binder,SPOT peptide array binding signal intensity
1,B1,≤ 0
2,B2,≤ 0

# Target: AgBbc1
# Experiment: as above
# Outline: as §1
row,Binder,SPOT peptide array binding signal intensity
1,B1,≤ 0
2,B2,≤ 0

# Target: AgBem1-D1
# Experiment: as above
# Outline: as §1
row,Binder,SPOT peptide array binding signal intensity
1,B1,≤ 0
2,B2,≤ 0

# Target: AgBzz1-D1
# Experiment: as above
# Outline: as §1
row,Binder,SPOT peptide array binding signal intensity
1,B1,≤ 0
2,B2,440

# Target: AgBzz1-D2
# Experiment: as above
# Outline: as §1
row,Binder,SPOT peptide array binding signal intensity
1,B1,4.5
2,B2,43

# Target: AgCyk3
# Experiment: as above
# Outline: as §1
row,Binder,SPOT peptide array binding signal intensity
1,B1,≤ 0
2,B2,≤ 0

# Target: AgFus1
# Experiment: as above
# Outline: as §1
row,Binder,SPOT peptide array binding signal intensity
1,B1,≤ 0
2,B2,3

# Target: AgHof1
# Experiment: as above
# Outline: as §1
row,Binder,SPOT peptide array binding signal intensity
1,B1,631
2,B2,≤ 0

# Target: AgHse1
# Experiment: as above
# Outline: as §1
row,Binder,SPOT peptide array binding signal intensity
1,B1,822
2,B2,≤ 0

# Target: AgLsb1
# Experiment: as above
# Outline: as §1
row,Binder,SPOT peptide array binding signal intensity
1,B1,≤ 0
2,B2,≤ 0

# Target: AgLsb4
# Experiment: as above
# Outline: as §1
row,Binder,SPOT peptide array binding signal intensity
1,B1,232
2,B2,≤ 0

# Target: AgMyo5
# Experiment: as above
# Outline: as §1
row,Binder,SPOT peptide array binding signal intensity
1,B1,496
2,B2,1010

# Target: AgNbp2
# Experiment: as above
# Outline: as §1
row,Binder,SPOT peptide array binding signal intensity
1,B1,≤ 0
2,B2,3

# Target: AgRvs167
# Experiment: as above
# Outline: as §1
row,Binder,SPOT peptide array binding signal intensity
1,B1,9.33
2,B2,≤ 0

# Target: AgSho1
# Experiment: as above
# Outline: as §1
row,Binder,SPOT peptide array binding signal intensity
1,B1,66
2,B2,3

# Target: AgSla1-D1-D2
# Experiment: as above
# Outline: as §1
row,Binder,SPOT peptide array binding signal intensity
1,B1,≤ 0
2,B2,≤ 0

# Target: AgSla1-D3
# Experiment: as above
# Outline: as §1
row,Binder,SPOT peptide array binding signal intensity
1,B1,≤ 0
2,B2,699

# Target: CaAbp1-D1
# Experiment: as above
# Outline: as §1
row,Binder,SPOT peptide array binding signal intensity
1,B1,6.5
2,B2,≤ 0

# Target: CaAbp1-D2
# Experiment: as above
# Outline: as §1
row,Binder,SPOT peptide array binding signal intensity
1,B1,≤ 0
2,B2,≤ 0

# Target: CaBbc1
# Experiment: as above
# Outline: as §1
row,Binder,SPOT peptide array binding signal intensity
1,B1,≤ 0
2,B2,≤ 0

# Target: CaBem1-D1
# Experiment: as above
# Outline: as §1
row,Binder,SPOT peptide array binding signal intensity
1,B1,≤ 0
2,B2,≤ 0

# Target: CaBzz1-D1
# Experiment: as above
# Outline: as §1
row,Binder,SPOT peptide array binding signal intensity
1,B1,≤ 0
2,B2,2370

# Target: CaBzz1-D2
# Experiment: as above
# Outline: as §1
row,Binder,SPOT peptide array binding signal intensity
1,B1,≤ 0
2,B2,1470

# Target: CaCyk3
# Experiment: as above
# Outline: as §1
row,Binder,SPOT peptide array binding signal intensity
1,B1,≤ 0
2,B2,4

# Target: CaFus1
# Experiment: as above
# Outline: as §1
row,Binder,SPOT peptide array binding signal intensity
1,B1,74
2,B2,19

# Target: CaHof1
# Experiment: as above
# Outline: as §1
row,Binder,SPOT peptide array binding signal intensity
1,B1,20.5
2,B2,≤ 0

# Target: CaHse1
# Experiment: as above
# Outline: as §1
row,Binder,SPOT peptide array binding signal intensity
1,B1,3420
2,B2,3.5

# Target: CaLsb1
# Experiment: as above
# Outline: as §1
row,Binder,SPOT peptide array binding signal intensity
1,B1,≤ 0
2,B2,≤ 0

# Target: CaLsb4
# Experiment: as above
# Outline: as §1
row,Binder,SPOT peptide array binding signal intensity
1,B1,1090
2,B2,≤ 0

# Target: CaMyo5
# Experiment: as above
# Outline: as §1
row,Binder,SPOT peptide array binding signal intensity
1,B1,25.5
2,B2,34

# Target: CaNbp2
# Experiment: as above
# Outline: as §1
row,Binder,SPOT peptide array binding signal intensity
1,B1,9
2,B2,≤ 0

# Target: CaRvs167
# Experiment: as above
# Outline: as §1
row,Binder,SPOT peptide array binding signal intensity
1,B1,29.8
2,B2,0.333

# Target: CaRvs167-3
# Experiment: as above
# Outline: as §1
row,Binder,SPOT peptide array binding signal intensity
1,B1,≤ 0
2,B2,1

# Target: CaSho1
# Experiment: as above
# Outline: as §1
row,Binder,SPOT peptide array binding signal intensity
1,B1,124
2,B2,≤ 0

# Target: CaSla1-D1-D2
# Experiment: as above
# Outline: as §1
row,Binder,SPOT peptide array binding signal intensity
1,B1,≤ 0
2,B2,≤ 0

# Target: CaSla1-D3
# Experiment: as above
# Outline: as §1
row,Binder,SPOT peptide array binding signal intensity
1,B1,≤ 0
2,B2,≤ 0

# Target: ScAbp1
# Experiment: as above
# Outline: as §1
row,Binder,SPOT peptide array binding signal intensity
1,B1,≤ 0
2,B2,≤ 0

# Target: ScBbc1
# Experiment: as above
# Outline: as §1
row,Binder,SPOT peptide array binding signal intensity
1,B1,≤ 0
2,B2,≤ 0

# Target: ScBem1-D1
# Experiment: as above
# Outline: as §1
row,Binder,SPOT peptide array binding signal intensity
1,B1,≤ 0
2,B2,≤ 0

# Target: ScBzz1-D1
# Experiment: as above
# Outline: as §1
row,Binder,SPOT peptide array binding signal intensity
1,B1,≤ 0
2,B2,1030

# Target: ScBzz1-D2
# Experiment: as above
# Outline: as §1
row,Binder,SPOT peptide array binding signal intensity
1,B1,11
2,B2,≤ 0

# Target: ScCyk3
# Experiment: as above
# Outline: as §1
row,Binder,SPOT peptide array binding signal intensity
1,B1,≤ 0
2,B2,≤ 0

# Target: ScFus1
# Experiment: as above
# Outline: as §1
row,Binder,SPOT peptide array binding signal intensity
1,B1,≤ 0
2,B2,≤ 0

# Target: ScHof1
# Experiment: as above
# Outline: as §1
row,Binder,SPOT peptide array binding signal intensity
1,B1,722
2,B2,≤ 0

# Target: ScHse1
# Experiment: as above
# Outline: as §1
row,Binder,SPOT peptide array binding signal intensity
1,B1,≤ 0
2,B2,16

# Target: ScLsb1
# Experiment: as above
# Outline: as §1
row,Binder,SPOT peptide array binding signal intensity
1,B1,109
2,B2,≤ 0

# Target: ScLsb2
# Experiment: as above
# Outline: as §1
row,Binder,SPOT peptide array binding signal intensity
1,B1,≤ 0
2,B2,≤ 0

# Target: ScLsb3
# Experiment: as above
# Outline: as §1
row,Binder,SPOT peptide array binding signal intensity
1,B1,6940
2,B2,≤ 0

# Target: ScLsb4
# Experiment: as above
# Outline: as §1
row,Binder,SPOT peptide array binding signal intensity
1,B1,376
2,B2,≤ 0

# Target: ScMyo3
# Experiment: as above
# Outline: as §1
row,Binder,SPOT peptide array binding signal intensity
1,B1,611
2,B2,1170

# Target: ScMyo5
# Experiment: as above
# Outline: as §1
row,Binder,SPOT peptide array binding signal intensity
1,B1,380
2,B2,1020

# Target: ScNbp2
# Experiment: as above
# Outline: as §1
row,Binder,SPOT peptide array binding signal intensity
1,B1,2
2,B2,3

# Target: ScPex13
# Experiment: as above
# Outline: as §1
row,Binder,SPOT peptide array binding signal intensity
1,B1,1210
2,B2,7.63e-06

# Target: ScRvs167
# Experiment: as above
# Outline: as §1
row,Binder,SPOT peptide array binding signal intensity
1,B1,525
2,B2,≤ 0

# Target: ScSho1
# Experiment: as above
# Outline: as §1
row,Binder,SPOT peptide array binding signal intensity
1,B1,1610
2,B2,≤ 0

# Target: ScSla1-D1-D2
# Experiment: as above
# Outline: as §1
row,Binder,SPOT peptide array binding signal intensity
1,B1,≤ 0
2,B2,≤ 0

# Target: ScSla1-D3
# Experiment: as above
# Outline: as §1
row,Binder,SPOT peptide array binding signal intensity
1,B1,≤ 0
2,B2,≤ 0

# Target: SpAbp1-D1
# Experiment: as above
# Outline: as §1
row,Binder,SPOT peptide array binding signal intensity
1,B1,≤ 0
2,B2,≤ 0

# Target: SpBbc1
# Experiment: as above
# Outline: as §1
row,Binder,SPOT peptide array binding signal intensity
1,B1,0.5
2,B2,≤ 0

# Target: SpBzz1-D1
# Experiment: as above
# Outline: as §1
row,Binder,SPOT peptide array binding signal intensity
1,B1,68
2,B2,67

# Target: SpBzz1-D2
# Experiment: as above
# Outline: as §1
row,Binder,SPOT peptide array binding signal intensity
1,B2,2

# Target: SpCyk3
# Experiment: as above
# Outline: as §1
row,Binder,SPOT peptide array binding signal intensity
1,B2,≤ 0

# Target: SpHof1
# Experiment: as above
# Outline: as §1
row,Binder,SPOT peptide array binding signal intensity
1,B2,≤ 0

# Target: SpHof1-2
# Experiment: as above
# Outline: as §1
row,Binder,SPOT peptide array binding signal intensity
1,B2,≤ 0

# Target: SpHof1-3
# Experiment: as above
# Outline: as §1
row,Binder,SPOT peptide array binding signal intensity
1,B2,≤ 0

# Target: SpHse1
# Experiment: as above
# Outline: as §1
row,Binder,SPOT peptide array binding signal intensity
1,B2,1

# Target: SpLsb1
# Experiment: as above
# Outline: as §1
row,Binder,SPOT peptide array binding signal intensity
1,B2,≤ 0

# Target: SpLsb4
# Experiment: as above
# Outline: as §1
row,Binder,SPOT peptide array binding signal intensity
1,B2,≤ 0

# Target: SpMyo1
# Experiment: as above
# Outline: as §1
row,Binder,SPOT peptide array binding signal intensity
1,B2,1570

# Target: SpNbp2
# Experiment: as above
# Outline: as §1
row,Binder,SPOT peptide array binding signal intensity
1,B2,18.5

# Target: SpPex13
# Experiment: as above
# Outline: as §1
row,Binder,SPOT peptide array binding signal intensity
1,B2,≤ 0

# Target: SpRvs167
# Experiment: as above
# Outline: as §1
row,Binder,SPOT peptide array binding signal intensity
1,B2,≤ 0

# Target: SpSla1-D1-D2
# Experiment: as above
# Outline: as §1
row,Binder,SPOT peptide array binding signal intensity
1,B2,≤ 0

# Target: SpSla1-D3
# Experiment: as above
# Outline: as §1
row,Binder,SPOT peptide array binding signal intensity
1,B2,≤ 0
